Source: PubChem BioAssay (EPA / NIEHS)
“And” between values parts separate entries of the source, which are not always exact repeats. Identical values can stand only once. Results filed as inconclusive are left out. Some compounds were tested as several samples or in several runs, with calls that do not always agree. The source made the active and inactive calls. Rule for the calls, unless noted: active = hit-call score of the fitted dose curve at least 0.9, where 1 is the maximum; inconclusive = response in the unintended direction; inactive = score below 0.9.

Key:
[1] = biological target: Estrogen-related receptor gamma (Homo sapiens) (UniProt P62508); experiment: ATG_ERRg_TRANS: Attagene TRANS-FACTORIAL HepG2 Assay for human Estrogen-Related Receptor gamma (ERRg) (AID 2282977); conditions: HepG2 Attagene TRANS reporter, ERRg transactivation;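 note: hits increase reporter signal over DMSO so potencies reflect activators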
Chain of Estrogen-related receptor gamma (Homo sapiens) (P62508 whole entry, looked up, the tested form may be a part): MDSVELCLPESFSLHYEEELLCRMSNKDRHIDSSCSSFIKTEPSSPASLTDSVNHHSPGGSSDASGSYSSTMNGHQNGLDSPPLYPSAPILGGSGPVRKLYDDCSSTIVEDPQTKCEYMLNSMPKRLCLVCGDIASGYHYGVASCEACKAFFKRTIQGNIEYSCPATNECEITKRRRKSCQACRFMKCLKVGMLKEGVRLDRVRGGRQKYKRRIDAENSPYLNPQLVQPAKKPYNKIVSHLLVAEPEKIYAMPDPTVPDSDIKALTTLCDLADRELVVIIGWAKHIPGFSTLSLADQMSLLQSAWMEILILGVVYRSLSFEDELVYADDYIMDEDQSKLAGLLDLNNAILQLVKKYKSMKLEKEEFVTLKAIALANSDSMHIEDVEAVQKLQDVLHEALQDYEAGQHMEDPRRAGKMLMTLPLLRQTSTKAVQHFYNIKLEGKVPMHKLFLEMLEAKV
How it was run: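 Readout: fluorescent reporter-mRNA fragments resolved by capillary electrophoresis after RT-PCR and HpaI cut. Cells: transiently transfected HepG2 carrying GAL4-UAS reporters driven by exogenous NR-Gal4 chimeras, dosed 24 h. Activity fitted upward relative to DMSO baseline.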

[2] = biological target: Bile acid receptor (Homo sapiens) (UniProt Q96RI1); experiment: ATG_FXR_TRANS: Attagene TRANS-FACTORIAL HepG2 Assay for Farnesoid X Receptor (FXR) (AID 2282979); conditions: HepG2 Attagene TRANS FXR-GAL4 reporter transcription;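 note: hits raise reporter mRNA above DMSO so AC50 marks FXR activation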
Chain of Bile acid receptor (Homo sapiens) (Q96RI1 whole entry, looked up, the tested form may be a part): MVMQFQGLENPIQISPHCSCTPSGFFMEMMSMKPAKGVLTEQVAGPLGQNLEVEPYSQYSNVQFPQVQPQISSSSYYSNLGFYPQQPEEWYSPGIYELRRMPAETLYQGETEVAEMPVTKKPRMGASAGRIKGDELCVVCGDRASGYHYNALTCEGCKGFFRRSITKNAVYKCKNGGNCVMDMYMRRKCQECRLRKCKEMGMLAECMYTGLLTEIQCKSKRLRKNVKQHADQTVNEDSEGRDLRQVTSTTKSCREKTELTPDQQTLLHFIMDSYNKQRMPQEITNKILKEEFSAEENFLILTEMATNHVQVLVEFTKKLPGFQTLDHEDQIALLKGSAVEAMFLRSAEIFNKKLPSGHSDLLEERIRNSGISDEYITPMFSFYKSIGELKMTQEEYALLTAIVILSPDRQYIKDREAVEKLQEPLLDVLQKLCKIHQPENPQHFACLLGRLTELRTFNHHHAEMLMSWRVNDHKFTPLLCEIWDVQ
How it was run: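 HepG2 cells were transiently transfected with GAL4-UAS reporters driven by chimeric NR-Gal4 proteins and dosed for 24 h. Reporter mRNA was quantified by RT-PCR, fluorescent labelling, HpaI digestion and capillary electrophoresis, with gain of signal scored versus DMSO.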

[3] = biological target: Oxysterols receptor LXR-alpha (Homo sapiens) (UniProt Q13133); experiment: ATG_LXRa_TRANS: Attagene TRANS-FACTORIAL HepG2 Assay for human Liver X Receptor alpha (LXRa) (AID 2282980); conditions: HepG2 Attagene TRANS reporter, LXRa transactivation
Chain of Oxysterols receptor LXR-alpha (Homo sapiens) (Q13133 whole entry, looked up, the tested form may be a part): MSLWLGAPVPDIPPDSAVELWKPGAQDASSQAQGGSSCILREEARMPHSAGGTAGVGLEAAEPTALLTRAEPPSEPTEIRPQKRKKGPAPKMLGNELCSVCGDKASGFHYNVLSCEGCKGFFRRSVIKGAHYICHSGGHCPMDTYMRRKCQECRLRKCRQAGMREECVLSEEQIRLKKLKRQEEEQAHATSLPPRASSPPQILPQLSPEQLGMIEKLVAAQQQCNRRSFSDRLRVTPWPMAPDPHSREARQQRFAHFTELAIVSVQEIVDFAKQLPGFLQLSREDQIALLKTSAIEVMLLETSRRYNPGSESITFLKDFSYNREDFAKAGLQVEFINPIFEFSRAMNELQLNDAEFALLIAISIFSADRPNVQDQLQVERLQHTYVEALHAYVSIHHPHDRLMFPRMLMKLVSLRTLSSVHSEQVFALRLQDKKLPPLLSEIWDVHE
How it was run: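 HepG2 cells transiently transfected with GAL4-UAS reporter units for chimeric NR-Gal4 proteins, exposed to chemicals for 24 h. Reporter mRNA quantified by RT-PCR and capillary electrophoresis; gain of signal fitted relative to DMSO.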

[4] = biological target: Hepatocyte nuclear factor 4-alpha (Homo sapiens) (UniProt P41235); experiment: ATG_HNF4a_TRANS: Attagene TRANS-FACTORIAL HepG2 Assay for human Hepatocyte Nuclear Factor 4 alpha (HNF4a) (AID 2282982); conditions: HepG2 HNF4a transactivation reporter, mRNA readout
Chain of Hepatocyte nuclear factor 4-alpha (Homo sapiens) (P41235 whole entry, looked up): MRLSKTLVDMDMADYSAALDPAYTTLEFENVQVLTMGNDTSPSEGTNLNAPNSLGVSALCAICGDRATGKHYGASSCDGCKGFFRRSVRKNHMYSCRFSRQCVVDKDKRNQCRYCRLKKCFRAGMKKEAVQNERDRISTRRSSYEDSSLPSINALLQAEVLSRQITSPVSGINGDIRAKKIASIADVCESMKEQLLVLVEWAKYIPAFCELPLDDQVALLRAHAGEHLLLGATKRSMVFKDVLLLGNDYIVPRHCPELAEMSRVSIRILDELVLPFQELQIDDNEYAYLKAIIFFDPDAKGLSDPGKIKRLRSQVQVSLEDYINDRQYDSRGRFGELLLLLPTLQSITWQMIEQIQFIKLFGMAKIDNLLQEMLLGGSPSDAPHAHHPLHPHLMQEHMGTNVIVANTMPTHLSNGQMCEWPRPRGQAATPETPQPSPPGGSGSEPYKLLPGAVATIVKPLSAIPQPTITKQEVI
How it was run: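 Multiplexed reporter assay: transfected HepG2, 24 h exposure, total RNA → oligo(dT) RT → PCR → 6-FAM extension → HpaI digest → CE fluorescence. DMSO = negative control.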

[5] = ATG_M_06_TRANS: Attagene TRANS-FACTORIAL HepG2 Assay for M06 Transcription Factor (Internal Marker) (AID 2282983); conditions: HepG2 Attagene TRANS M06 internal marker reporter;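 for AC50: potency for rise in reporter mRNA above DMSO baseline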
How it was run: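 mRNA levels of a reporter transcript, quantified as FAM fluorescence on capillary electrophoresis, served as readout. HepG2 cells expressing exogenous GAL4-chimera reporter constructs were exposed for 24 h. Gain of signal over DMSO was evaluated.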

[6] = biological target: Nuclear receptor subfamily 4 group A member 2 (Homo sapiens) (UniProt P43354); experiment: ATG_NURR1_TRANS: Attagene TRANS-FACTORIAL HepG2 Assay for human Nuclear Receptor Related Protein 1 (NURR1) (AID 2282985); conditions: HepG2 Attagene TRANS reporter, mRNA readout
Chain of Nuclear receptor subfamily 4 group A member 2 (Homo sapiens) (P43354 whole entry, looked up, the tested form may be a part): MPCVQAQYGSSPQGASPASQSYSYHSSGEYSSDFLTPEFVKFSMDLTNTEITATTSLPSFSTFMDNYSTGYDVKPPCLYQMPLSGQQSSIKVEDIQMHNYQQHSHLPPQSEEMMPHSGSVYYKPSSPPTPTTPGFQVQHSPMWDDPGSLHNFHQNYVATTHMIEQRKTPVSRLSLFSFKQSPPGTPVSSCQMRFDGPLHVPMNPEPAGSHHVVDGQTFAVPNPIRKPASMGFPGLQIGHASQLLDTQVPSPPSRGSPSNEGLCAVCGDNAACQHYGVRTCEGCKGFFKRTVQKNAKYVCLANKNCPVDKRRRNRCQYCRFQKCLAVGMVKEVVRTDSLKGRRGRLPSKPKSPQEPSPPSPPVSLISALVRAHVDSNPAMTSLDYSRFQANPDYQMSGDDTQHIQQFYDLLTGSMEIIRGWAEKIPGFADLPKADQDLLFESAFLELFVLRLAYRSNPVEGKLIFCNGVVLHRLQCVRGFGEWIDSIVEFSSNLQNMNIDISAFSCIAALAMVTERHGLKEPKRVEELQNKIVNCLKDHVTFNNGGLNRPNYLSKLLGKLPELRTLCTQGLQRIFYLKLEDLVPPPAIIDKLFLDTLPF
How it was run: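 Measures transcriptional activation by an exogenous NR-Gal4 chimera in transfected HepG2 liver cells. After 24 h, reporter RNA is reverse-transcribed, amplified and resolved by capillary electrophoresis; DMSO defines baseline.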

[7] = biological target: Transcriptional activator Myb (Homo sapiens) (UniProt P10242); experiment: ATG_Myb_CIS: Attagene CIS-FACTORIAL HepG2 Assay for human Myeloblastosis (Myb) Proto-Oncogene Transcription Factor (AID 2282986; active = hit-call score of the fitted dose curve at least 0.9, where 1 is the maximum; inactive = score below 0.9); conditions: HepG2 Attagene CIS-FACTORIAL Myb reporter transcription; actives raise or lower the signal
Chain of Transcriptional activator Myb (Homo sapiens) (P10242 whole entry, looked up): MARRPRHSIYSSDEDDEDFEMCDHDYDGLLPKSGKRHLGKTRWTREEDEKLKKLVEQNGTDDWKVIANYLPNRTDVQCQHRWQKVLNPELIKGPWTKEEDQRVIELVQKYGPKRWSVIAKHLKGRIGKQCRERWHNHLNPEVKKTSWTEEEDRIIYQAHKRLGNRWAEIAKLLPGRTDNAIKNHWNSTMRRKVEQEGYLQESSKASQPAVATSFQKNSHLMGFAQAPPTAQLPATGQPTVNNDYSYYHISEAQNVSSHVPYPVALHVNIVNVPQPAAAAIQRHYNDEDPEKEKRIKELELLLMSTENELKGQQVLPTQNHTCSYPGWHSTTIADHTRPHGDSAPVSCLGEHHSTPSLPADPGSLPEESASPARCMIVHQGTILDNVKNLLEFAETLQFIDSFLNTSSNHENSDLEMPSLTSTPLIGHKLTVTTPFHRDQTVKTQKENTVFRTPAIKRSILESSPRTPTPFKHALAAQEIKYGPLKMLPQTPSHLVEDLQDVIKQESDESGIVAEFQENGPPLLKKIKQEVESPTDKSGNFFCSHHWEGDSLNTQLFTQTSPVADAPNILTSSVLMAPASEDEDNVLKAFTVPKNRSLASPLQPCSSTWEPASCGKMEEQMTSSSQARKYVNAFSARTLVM
How it was run: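 Reporter transcript levels, quantified by fluorescent RT-PCR and capillary electrophoresis, serve as the read-out. Transfected HepG2 cells carrying cis-promoter reporter units are dosed for 24 hours, and curves are fitted bidirectionally against DMSO controls.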

[8] = biological target: Glucocorticoid receptor (Homo sapiens) (UniProt P04150); experiment: ATG_GR_TRANS: Attagene TRANS-FACTORIAL HepG2 Assay for human Glucocorticoid Receptor (GR) (AID 2282978); conditions: HepG2 Attagene TRANS GR reporter, mRNA transcription;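 note: activators score as hits since higher reporter transcript over DMSO is fitted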
Chain of Glucocorticoid receptor (Homo sapiens) (P04150 whole entry, looked up, the tested form may be a part): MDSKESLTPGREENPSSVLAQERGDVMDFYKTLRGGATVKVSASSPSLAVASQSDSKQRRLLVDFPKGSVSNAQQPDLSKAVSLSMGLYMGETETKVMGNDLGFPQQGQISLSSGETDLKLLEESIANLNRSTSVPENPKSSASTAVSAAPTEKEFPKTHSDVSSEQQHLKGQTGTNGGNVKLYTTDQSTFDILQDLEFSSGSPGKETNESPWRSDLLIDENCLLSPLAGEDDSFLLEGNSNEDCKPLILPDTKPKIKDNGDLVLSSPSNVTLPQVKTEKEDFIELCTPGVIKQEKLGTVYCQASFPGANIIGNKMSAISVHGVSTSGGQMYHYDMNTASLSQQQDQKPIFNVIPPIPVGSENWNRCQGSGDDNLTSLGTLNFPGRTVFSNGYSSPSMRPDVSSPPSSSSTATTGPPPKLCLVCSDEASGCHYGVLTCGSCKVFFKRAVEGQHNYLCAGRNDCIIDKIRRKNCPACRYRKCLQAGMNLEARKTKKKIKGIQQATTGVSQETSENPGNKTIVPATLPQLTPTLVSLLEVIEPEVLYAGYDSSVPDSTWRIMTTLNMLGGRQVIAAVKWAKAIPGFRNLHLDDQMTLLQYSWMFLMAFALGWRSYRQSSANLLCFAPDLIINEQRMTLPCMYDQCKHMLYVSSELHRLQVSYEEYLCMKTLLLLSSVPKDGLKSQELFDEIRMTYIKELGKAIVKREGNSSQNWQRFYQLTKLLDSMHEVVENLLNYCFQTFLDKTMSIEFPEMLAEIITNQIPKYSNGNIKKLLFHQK
How it was run: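 Fluorescent capillary-electrophoresis quantitation of reporter mRNA is the readout, taken 24 h after dosing human HepG2 cells carrying transiently transfected GAL4-UAS reporter units activated by chimeric NR-GAL4 fusions; activity scored as induction over DMSO.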

[9] = biological target: Oxysterols receptor LXR-beta (Homo sapiens) (UniProt P55055); experiment: ATG_LXRb_TRANS: Attagene TRANS-FACTORIAL HepG2 Assay for human Liver X Receptor beta (LXRb) (AID 2282981); conditions: HepG2 Attagene TRANS GAL4-LXRb reporter, mRNA
Chain of Oxysterols receptor LXR-beta (Homo sapiens) (P55055 whole entry, looked up, the tested form may be a part): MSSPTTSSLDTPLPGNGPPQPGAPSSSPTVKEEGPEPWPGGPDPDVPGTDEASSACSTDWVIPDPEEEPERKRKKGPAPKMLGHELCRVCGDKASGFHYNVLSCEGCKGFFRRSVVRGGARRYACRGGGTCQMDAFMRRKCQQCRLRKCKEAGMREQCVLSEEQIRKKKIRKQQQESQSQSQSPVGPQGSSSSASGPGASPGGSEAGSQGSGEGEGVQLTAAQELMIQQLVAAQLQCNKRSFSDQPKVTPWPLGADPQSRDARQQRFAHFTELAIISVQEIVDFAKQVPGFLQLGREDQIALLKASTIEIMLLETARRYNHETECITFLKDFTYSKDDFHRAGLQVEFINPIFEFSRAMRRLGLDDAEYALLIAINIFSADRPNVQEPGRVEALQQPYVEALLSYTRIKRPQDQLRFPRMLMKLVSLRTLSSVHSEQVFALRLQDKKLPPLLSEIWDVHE
How it was run: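 After 24 h of chemical treatment, transfected HepG2 cells yield total RNA; reporter cDNA is PCR-amplified, FAM-labelled, HpaI-cut and run on capillary electrophoresis. Signal reflects chimeric LXRb-Gal4 activity on GAL4-UAS reporters.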

[10] = ATG_M_32_TRANS: Attagene TRANS-FACTORIAL HepG2 Assay for M32 Transcription Factor (Internal Marker) (AID 2282984); conditions: HepG2 Attagene TRANS M32 internal marker reporter
How it was run: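 Cell-based TRANS-format assay in HepG2: exogenous chimeric GAL4 reporter units transiently expressed, compounds applied 24 h. Reporter mRNA detected by RT-PCR plus capillary electrophoresis; this readout is an internal background marker.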

Measured: AC50

O=C(O)C(F)(F)C(F)(F)C(F)(F)C(F)(F)C(F)(F)C(F)(F)C(F)(F)C(F)(F)C(F)(F)C(F)F
inactive: [1] | [2] | [4] | [5] | [7]
active: [3] 50 µM | [6] 28.2 µM

Cc1cc(C)cc(O)c1
inactive: [1] | [8] | [3] | [4] | [7]

CC/C=C\CCOC(C)=O
not listed: [4] | [10]
inactive: all other assays above

O=S(=O)(OCC(F)F)C(F)(F)F
not listed: [4] | [9] | [10]
inactive: all other assays above

CC/C=C\CCOC(=O)c1ccccc1
not listed: [2] | [5] | [9]
inactive: all other assays above

CCO[Si](CCC(F)(F)C(F)(F)C(F)(F)C(F)(F)C(F)(F)C(F)(F)F)(OCC)OCC
not listed: [9] | [10]
inactive: all other assays above

Cc1ccc(S(=O)(=O)NCl)cc1
not listed: [2] | [9] | [10]
inactive: all other assays above

FC(F)(F)C(F)(F)C(F)(F)N(C(F)(F)C(F)(F)C(F)(F)F)C(F)(F)C(F)(F)C(F)(F)F
not listed: [6] | [8] | [9]
inactive: all other assays above

C=CC(F)(F)C(F)(F)C(F)(F)C(F)(F)C(F)(F)C(F)(F)C(F)(F)C(F)(F)F
inactive: all assays above

FC(F)(F)C(F)(F)CNCC(F)(F)C(F)(F)F
not listed: [8] | [9]
inactive: all other assays above

O=S(=O)(OCCOC(F)(F)F)C(F)(F)F
not listed: [9]
inactive: all other assays above

CCCCC(CC)COP(=O)(O)OCC(CC)CCCC (stereo unspecified)
inactive: [1] | [8] | [2] | [7]

OCCCC(F)(F)C(F)(F)C(F)(F)C(F)(F)C(F)(F)C(F)(F)C(F)(F)F
inactive: [1] | [8] | [2] | [3] | [9] | [7]
active: [5] 79.1 µM | [6] 16.6 µM and 17.2 µM | [7] 81.7 µM

O=C(Cl)C(F)(F)C(F)(F)C(F)(F)C(F)(F)C(F)(F)C(F)(F)C(F)(F)C(F)(F)F
active: [6] 24.9 µM
not listed: [3] | [9] | [10]
inactive: all other assays above

FC(F)(F)C(F)(F)C(F)(F)C(F)(F)C(F)(F)C(F)(F)C(F)(F)Br
not listed: [6] | [10]
inactive: all other assays above

c1ccc(B(c2ccccc2)c2ccccc2)cc1
not listed: [6] | [9] | [10]
inactive: all other assays above

C#C[C@]1(O)CC[C@H]2[C@@H]3CCc4cc(OC)ccc4[C@H]3CC[C@@]21C
not listed: [6] | [9] | [10]
inactive: all other assays above

C=C(C)C(=O)OCC(F)(F)C(F)(F)C(F)(F)F
not listed: [4]
inactive: all other assays above

FC(F)(F)C(F)(F)C(F)(F)C(F)(F)C(F)(F)C(F)(F)CCS
not listed: [4] | [8]
inactive: all other assays above

CC(C)(C)C(=O)CC(=O)C(F)(F)C(F)(F)C(F)(F)F
not listed: [3] | [4] | [9]
inactive: all other assays above

FC1CC(F)(F)C(F)(F)C1(F)F (stereo unspecified)
inactive: [1] | [8] | [2] | [3] | [7]

O=C(O)C(F)(F)C(F)(F)C(F)(F)F
not listed: [10]
inactive: all other assays above

O=C(O)C(F)(OC(F)(F)C(F)(OC(F)(F)C(F)(OC(F)(F)C(F)(F)C(F)(F)F)C(F)(F)F)C(F)(F)F)C(F)(F)F (stereo unspecified)
not listed: [4] | [9] | [10]
inactive: all other assays above

CCCCOc1ccc(N)cc1
inactive: [1] | [2] | [3] | [9] | [10] | [7]

CC(Cc1ccc(O)c(O)c1)C(C)Cc1ccc(O)c(O)c1 (stereo unspecified)
active: [6] 57.1 µM
not listed: [9]
inactive: all other assays above

FC(F)(F)C(F)(F)C(F)(F)CI
inactive: [1] | [2] | [3] | [9] | [4] | [7]

CCCCCCCCCCCCCCCC[N+](C)(C)Cc1ccccc1
inactive: [8] | [2] | [3] | [6] | [7]
active: [1] 45.2 µM | [4] 24.8 µM

CCc1c(Br)c(Br)c(Br)c(Br)c1Br
active: [6] 26.8 µM
not listed: [4] | [8] | [9]
inactive: all other assays above

OCC(F)(F)C(F)(F)C(F)(F)C(F)(F)C(F)(F)C(F)F
inactive: [1] | [2] | [3] | [4] | [6] | [7]

O=C(O)C(F)(F)C(F)(F)C(F)(F)C(F)(F)C(F)(F)C(F)(F)C(F)(F)C(F)(F)C(F)(F)C(F)(F)C(F)(F)C(F)(F)F
not listed: [10]
inactive: all other assays above

CCCCCCOC(=O)c1ccccc1O
not listed: [9] | [10]
inactive: all other assays above

O=C(O)C(F)(F)C(F)(F)C(F)(F)C(F)(F)F
not listed: [4] | [6]
inactive: all other assays above

O=C(O)C(F)(F)C(F)(F)C(F)F
not listed: [10]
inactive: all other assays above

Nc1ccc(S(=O)(=O)Nc2nccs2)cc1
not listed: [2]
inactive: all other assays above

C(=C(c1ccccc1)c1ccccc1)c1ccccc1
active: [6] 26.4 µM
not listed: [1] | [3] | [10]
inactive: all other assays above

O=C(O)C=C(C(F)(F)F)C(F)(F)F
not listed: [1]
inactive: all other assays above

CCCCCCCOC(=O)c1ccccc1C(=O)OCCCCCCC
inactive: [1] | [2] | [4] | [5] | [6] | [7]

FC(F)(Br)C(F)(F)C(F)(F)C(F)(F)C(F)(F)C(F)(F)Br
not listed: [1] | [4] | [9]
inactive: all other assays above

FC(F)(F)C(F)(F)C(F)(F)C(F)(F)C(F)(F)CCI
inactive: [8] | [2] | [3] | [6] | [7]

CCCCCCS
inactive: [8] | [2] | [4] | [5] | [6] | [7]

CC(C)=CCCC(C)CCOC(=O)C(C)C (stereo unspecified)
not listed: [1] | [9]
inactive: all other assays above

OCC(F)(F)C(F)(F)C(F)(F)F
not listed: [1] | [10]
inactive: all other assays above

CS(C)(=O)=O
inactive: [8] | [2] | [3] | [5] | [6] | [7]
